# Laboratory results from paper PMC7862700, “An all-to-all approach to the identification of sequence-specific readers for epigenetic DNA modifications on cytosine”.
# Assays:
# Assay in all cases: DAPPL (digital affinity profiling via proximity ligation, sequencing); 10 mM Tris-HCl pH 7.5, 50 mM NaCl, 1 mM DTT, 4% glycerol, room temperature, 30 min; GST-TFs on glutathione beads, 16-mer random dsDNA library, 0.1% formaldehyde crosslink after washing; high values mean tight binding
# Conditions in all cases: protein: recombinant; tags: N-terminal GST; dsDNA, one strand shown
# ELK1 = molecular target: T1, ELK1 (Homo sapiens, UniProt P19419 1-428)
# T1 sequence: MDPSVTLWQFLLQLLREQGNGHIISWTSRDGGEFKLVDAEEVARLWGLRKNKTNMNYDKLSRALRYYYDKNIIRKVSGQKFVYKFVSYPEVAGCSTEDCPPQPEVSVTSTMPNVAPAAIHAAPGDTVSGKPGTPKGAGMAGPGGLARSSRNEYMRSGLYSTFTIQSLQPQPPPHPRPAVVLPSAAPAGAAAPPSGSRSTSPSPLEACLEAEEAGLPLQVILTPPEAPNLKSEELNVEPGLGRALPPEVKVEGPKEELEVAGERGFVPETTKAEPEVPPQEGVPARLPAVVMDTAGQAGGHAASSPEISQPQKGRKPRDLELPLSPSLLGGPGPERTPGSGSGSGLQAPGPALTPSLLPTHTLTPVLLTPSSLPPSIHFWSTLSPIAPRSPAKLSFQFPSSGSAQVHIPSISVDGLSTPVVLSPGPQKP
# Method in brief: (§1)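 Pools were built from human transcription factors expressed in yeast as GST fusions, captured on glutathione beads and DNA-barcoded, along with a tag-only sample. Incubation with 200 nmole of a 16-mer random double-stranded DNA library lasted 30 min at room temperature in Tris/NaCl/DTT/glycerol buffer, and was followed by washing, 0.1% formaldehyde crosslinking, proximity ligation, PCR amplification and Illumina NextSeq500 sequencing. Binding signal is the quotient of each hexamer's read frequency for a factor and its frequency for the tag-only sample.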
# GABPA = molecular target: T2, GABPA (Homo sapiens, UniProt Q06546 1-454)
# T2 sequence: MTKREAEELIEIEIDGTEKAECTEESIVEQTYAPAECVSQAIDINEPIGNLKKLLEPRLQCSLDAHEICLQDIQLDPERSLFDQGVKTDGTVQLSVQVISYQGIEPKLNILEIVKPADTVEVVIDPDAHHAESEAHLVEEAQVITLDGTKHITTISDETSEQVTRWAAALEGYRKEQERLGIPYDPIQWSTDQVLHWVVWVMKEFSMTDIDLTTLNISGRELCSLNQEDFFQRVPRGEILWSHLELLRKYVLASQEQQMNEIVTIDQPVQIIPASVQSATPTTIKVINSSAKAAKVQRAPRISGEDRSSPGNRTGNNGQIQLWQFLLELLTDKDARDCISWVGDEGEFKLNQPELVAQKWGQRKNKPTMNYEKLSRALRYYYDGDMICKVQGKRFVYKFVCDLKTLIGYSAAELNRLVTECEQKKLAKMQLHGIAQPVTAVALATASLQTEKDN
# Method in brief: as §1
# ELF1 = ELF1 (Homo sapiens, UniProt P32519 1-619)
# ELF1, sequence (P32519 whole entry): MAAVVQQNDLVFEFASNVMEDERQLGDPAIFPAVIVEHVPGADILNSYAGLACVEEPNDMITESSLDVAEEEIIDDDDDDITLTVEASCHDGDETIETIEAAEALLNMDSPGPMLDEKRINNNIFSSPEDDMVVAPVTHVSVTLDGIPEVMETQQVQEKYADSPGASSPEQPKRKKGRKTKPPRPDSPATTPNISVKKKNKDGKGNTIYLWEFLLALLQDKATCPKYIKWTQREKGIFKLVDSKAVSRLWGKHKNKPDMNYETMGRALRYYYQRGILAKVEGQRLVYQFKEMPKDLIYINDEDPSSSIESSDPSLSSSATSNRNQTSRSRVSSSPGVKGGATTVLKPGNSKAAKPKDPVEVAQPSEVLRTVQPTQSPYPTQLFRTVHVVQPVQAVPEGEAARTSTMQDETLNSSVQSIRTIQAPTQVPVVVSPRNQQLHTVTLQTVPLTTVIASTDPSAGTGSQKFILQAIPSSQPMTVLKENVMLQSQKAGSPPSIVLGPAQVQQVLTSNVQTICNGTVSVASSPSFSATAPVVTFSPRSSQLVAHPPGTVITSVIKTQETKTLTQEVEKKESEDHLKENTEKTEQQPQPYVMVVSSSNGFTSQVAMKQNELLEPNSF
# Method in brief: as §1
# EHF = molecular target: T3, EHF (Homo sapiens, UniProt Q9NZC4 1-300)
# T3 sequence: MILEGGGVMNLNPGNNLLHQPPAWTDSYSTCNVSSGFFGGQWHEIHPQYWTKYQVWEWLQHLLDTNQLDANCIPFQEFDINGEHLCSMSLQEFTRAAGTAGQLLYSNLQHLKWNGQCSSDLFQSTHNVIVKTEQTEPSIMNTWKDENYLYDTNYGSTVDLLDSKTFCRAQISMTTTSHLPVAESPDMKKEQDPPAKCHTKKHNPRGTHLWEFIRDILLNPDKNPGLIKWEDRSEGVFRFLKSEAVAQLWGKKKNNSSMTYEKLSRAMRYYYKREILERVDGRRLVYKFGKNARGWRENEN
# Method in brief: as §1
# SPIB = SPIB (Homo sapiens, UniProt Q01892 1-262)
# SPIB, sequence (Q01892 whole entry): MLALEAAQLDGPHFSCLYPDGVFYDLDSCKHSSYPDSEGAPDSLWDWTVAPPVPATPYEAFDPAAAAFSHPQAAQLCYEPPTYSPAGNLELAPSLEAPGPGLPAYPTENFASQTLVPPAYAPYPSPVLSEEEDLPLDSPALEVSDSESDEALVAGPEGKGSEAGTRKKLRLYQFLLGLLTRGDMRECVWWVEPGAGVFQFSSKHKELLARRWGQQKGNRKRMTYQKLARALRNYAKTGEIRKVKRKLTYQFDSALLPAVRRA
# Method in brief: as §1
# FEV = molecular target: T4, FEV (Homo sapiens, UniProt Q99581 1-238)
# T4 sequence: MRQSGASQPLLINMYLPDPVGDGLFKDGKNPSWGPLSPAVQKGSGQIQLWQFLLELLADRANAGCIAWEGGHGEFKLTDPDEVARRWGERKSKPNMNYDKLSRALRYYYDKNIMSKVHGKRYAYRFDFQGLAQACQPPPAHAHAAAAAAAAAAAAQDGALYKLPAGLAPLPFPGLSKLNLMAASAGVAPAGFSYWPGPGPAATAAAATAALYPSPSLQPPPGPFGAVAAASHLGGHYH
# Method in brief: as §1
# ETV5 = ETV5 (Homo sapiens, UniProt P41161 1-510)
# ETV5, sequence (P41161 whole entry): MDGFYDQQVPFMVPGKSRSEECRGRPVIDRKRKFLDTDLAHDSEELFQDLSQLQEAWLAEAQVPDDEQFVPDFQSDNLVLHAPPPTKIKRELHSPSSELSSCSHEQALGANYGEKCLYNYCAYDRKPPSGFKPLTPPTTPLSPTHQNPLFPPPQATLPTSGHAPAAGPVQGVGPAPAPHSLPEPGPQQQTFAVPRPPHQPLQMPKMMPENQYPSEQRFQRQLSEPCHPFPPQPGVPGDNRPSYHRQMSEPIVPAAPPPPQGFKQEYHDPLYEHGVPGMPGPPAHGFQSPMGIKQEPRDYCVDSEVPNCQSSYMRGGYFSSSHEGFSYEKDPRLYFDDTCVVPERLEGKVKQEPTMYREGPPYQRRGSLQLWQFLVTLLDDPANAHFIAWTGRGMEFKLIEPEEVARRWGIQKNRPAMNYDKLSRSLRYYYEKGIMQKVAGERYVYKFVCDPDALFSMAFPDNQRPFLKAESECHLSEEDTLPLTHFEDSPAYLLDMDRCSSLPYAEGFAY
# Method in brief: as §1
# ELF4 = ELF4 (Homo sapiens, UniProt Q99607 1-663)
# ELF4, sequence (Q99607 whole entry): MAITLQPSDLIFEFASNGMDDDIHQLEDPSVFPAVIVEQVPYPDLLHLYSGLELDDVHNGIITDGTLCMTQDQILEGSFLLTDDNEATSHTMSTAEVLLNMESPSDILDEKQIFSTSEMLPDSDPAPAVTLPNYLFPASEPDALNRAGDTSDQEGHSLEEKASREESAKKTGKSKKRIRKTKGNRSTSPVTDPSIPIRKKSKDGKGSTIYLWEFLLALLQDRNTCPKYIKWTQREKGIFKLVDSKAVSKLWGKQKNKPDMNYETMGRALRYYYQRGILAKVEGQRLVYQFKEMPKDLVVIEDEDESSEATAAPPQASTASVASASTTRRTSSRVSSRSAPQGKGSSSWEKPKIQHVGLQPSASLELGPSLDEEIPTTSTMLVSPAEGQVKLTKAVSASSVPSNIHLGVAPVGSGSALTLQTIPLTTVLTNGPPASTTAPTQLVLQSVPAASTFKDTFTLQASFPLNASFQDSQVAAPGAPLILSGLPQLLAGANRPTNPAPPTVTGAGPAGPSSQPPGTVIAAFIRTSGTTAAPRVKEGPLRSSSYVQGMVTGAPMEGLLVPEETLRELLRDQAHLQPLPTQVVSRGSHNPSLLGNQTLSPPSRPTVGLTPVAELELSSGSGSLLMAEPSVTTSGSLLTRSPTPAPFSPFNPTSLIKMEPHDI
# Method in brief: as §1
# ELK4 = molecular target: T5, ELK4 (Homo sapiens, UniProt P28324-2 1-405)
# T5 sequence: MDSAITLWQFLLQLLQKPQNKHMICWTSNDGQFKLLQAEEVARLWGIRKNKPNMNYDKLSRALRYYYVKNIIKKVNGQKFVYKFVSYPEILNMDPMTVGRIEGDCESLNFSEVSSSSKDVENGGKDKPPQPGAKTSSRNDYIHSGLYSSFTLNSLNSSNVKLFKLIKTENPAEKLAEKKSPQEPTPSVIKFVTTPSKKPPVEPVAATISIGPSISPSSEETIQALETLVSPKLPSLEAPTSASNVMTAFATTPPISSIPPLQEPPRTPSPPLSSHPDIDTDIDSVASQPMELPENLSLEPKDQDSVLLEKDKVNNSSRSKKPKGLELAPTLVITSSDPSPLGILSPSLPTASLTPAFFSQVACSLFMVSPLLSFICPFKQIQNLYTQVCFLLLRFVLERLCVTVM
# Method in brief: as §1
# ETV2 = molecular target: T6, ETV2 (Homo sapiens, UniProt O00321 1-342)
# T6 sequence: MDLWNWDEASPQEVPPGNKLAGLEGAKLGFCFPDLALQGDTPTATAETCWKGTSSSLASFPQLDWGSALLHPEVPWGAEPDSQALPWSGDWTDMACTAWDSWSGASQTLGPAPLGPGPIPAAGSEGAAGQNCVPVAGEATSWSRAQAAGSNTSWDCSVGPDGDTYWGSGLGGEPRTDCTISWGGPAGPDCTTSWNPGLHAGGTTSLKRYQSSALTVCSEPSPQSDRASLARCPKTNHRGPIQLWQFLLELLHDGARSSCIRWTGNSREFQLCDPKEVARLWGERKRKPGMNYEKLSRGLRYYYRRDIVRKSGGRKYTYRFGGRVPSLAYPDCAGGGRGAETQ
# Method in brief: as §1
# ERF = molecular target: T7, ERF (Homo sapiens, UniProt P50548 1-548)
# T7 sequence: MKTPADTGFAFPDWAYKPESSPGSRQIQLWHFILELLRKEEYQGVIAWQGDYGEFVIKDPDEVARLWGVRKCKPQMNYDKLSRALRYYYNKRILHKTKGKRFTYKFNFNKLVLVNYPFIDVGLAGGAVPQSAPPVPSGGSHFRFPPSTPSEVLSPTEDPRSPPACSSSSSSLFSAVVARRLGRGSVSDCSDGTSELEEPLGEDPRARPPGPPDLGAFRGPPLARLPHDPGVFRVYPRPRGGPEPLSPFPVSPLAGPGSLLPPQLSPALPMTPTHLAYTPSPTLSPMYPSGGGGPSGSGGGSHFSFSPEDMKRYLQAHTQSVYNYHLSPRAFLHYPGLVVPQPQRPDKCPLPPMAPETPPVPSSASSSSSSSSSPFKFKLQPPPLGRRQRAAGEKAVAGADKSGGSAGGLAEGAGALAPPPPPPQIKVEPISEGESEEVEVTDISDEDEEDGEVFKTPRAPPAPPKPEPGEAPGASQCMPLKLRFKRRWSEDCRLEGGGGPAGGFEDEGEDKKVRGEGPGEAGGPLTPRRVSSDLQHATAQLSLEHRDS
# Method in brief: as §1
# SPDEF = molecular target: T8, SPDEF (Homo sapiens, UniProt O95238 1-335)
# T8 sequence: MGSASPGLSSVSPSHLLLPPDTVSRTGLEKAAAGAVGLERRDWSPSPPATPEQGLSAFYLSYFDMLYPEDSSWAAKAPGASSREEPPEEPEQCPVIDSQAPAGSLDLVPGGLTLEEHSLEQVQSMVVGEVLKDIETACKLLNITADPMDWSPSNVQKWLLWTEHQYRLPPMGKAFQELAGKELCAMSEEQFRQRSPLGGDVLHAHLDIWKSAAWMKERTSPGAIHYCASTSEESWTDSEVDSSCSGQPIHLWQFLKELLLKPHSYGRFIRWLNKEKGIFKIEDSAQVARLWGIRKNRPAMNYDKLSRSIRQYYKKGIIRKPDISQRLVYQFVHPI
# Method in brief: as §1
# ETV3 = molecular target: T9, ETV3 (Homo sapiens, UniProt P41162-2 1-143)
# T9 sequence: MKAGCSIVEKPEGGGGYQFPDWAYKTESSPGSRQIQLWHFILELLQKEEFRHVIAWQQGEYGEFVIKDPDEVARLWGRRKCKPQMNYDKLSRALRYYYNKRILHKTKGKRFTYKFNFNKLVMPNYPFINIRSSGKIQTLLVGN
# Method in brief: as §1
# ETV6 = ETV6 (Homo sapiens, UniProt P41212 1-452)
# ETV6, sequence (P41212 whole entry): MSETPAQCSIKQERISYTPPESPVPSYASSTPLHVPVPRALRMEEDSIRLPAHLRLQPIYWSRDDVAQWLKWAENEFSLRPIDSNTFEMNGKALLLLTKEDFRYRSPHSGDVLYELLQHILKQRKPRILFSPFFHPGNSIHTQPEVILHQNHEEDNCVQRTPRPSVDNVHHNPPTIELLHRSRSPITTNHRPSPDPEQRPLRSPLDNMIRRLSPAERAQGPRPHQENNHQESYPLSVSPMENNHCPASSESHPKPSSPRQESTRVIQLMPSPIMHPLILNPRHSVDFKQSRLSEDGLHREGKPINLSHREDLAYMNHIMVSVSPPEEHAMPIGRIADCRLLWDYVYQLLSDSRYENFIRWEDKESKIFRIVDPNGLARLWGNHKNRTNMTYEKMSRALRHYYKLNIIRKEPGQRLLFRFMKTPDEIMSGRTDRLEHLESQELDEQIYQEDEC
# Method in brief: as §1
sequence,measurement,setting,value
ACCAAA,binding signal,ELK1,"1.05 fold enrichment (6-mer frequency, TF over GST control)"
same,binding signal,GABPA,"1.01 fold enrichment (6-mer frequency, TF over GST control)"
same,binding signal,ELF1,"1.04 fold enrichment (6-mer frequency, TF over GST control)"
same,binding signal,EHF,"1.07 fold enrichment (6-mer frequency, TF over GST control)"
same,binding signal,SPIB,"1.03 fold enrichment (6-mer frequency, TF over GST control)"
same,binding signal,FEV,"1.07 fold enrichment (6-mer frequency, TF over GST control)"
same,binding signal,ETV5,"1.03 fold enrichment (6-mer frequency, TF over GST control)"
same,binding signal,ELF4,"1.1 fold enrichment (6-mer frequency, TF over GST control)"
same,binding signal,ELK4,"1.02 fold enrichment (6-mer frequency, TF over GST control)"
same,binding signal,ETV2,"1.14 fold enrichment (6-mer frequency, TF over GST control)"
same,binding signal,ERF,"1.03 fold enrichment (6-mer frequency, TF over GST control)"
same,binding signal,SPDEF,"1.04 fold enrichment (6-mer frequency, TF over GST control)"
same,binding signal,ETV3,"1.02 fold enrichment (6-mer frequency, TF over GST control)"
same,binding signal,ETV6,"1.03 fold enrichment (6-mer frequency, TF over GST control)"
